Assay results taken from PubChem BioAssay AID1159580 (chemical genetic matrix, 2015).
Values joined by “and” are separate entries in the source; they are usually repeats but may differ in a detail not shown here. Equal entries are not always repeated. About 2,000 (36%) of roughly 5,500 compounds were called active. Not shown: some 18% with an inconclusive outcome. Rule as the data show it: active = normalized growth mostly below about 0.91 (no sharp cut-off); inconclusive = no clear call, values can overlap the other calls; inactive = mostly above about 0.92. The list shows a part of the results.

Test: chemical genetic growth profiling, strain panel (AID 1159580);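 also: tested at 20 µM; growth read once vehicle control cultures reached saturation at 30 °C; 1 = growth at the plate median or of vehicle wells; lower values mean less growth of the strain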
Settings: S. cerevisiae deletion strains, growth OD

Measured: normalized growth

C=C1C(C2(C)C=CC(=O)C(C)(C)C2CC(=O)OC)CC[C@@]2(C)[C@H](c3ccoc3)OC(=O)C3OC132 (stereo not given in full)
inactive: locus YAL021C, strain ccr4, hits give low values 1.02 | locus YAL026C, strain drs2, hits give low values 0.97 | locus YAL030W, strain snc1, hits give low values 0.996 | locus YBL061C, strain skt5, hits give low values 0.988 | locus YBR009C, strain hhf1, hits give low values 1 | locus YBR021W, strain FUR4, hits give low values 1.03 | locus YBR023C, strain chs3, hits give low values 1 | locus YBR171W, strain sec66, hits give low values 0.954 | locus YBR229C, strain ROT2, hits give low values 0.957 | locus YBR231C, strain swc5, hits give low values 0.976 | locus YBR279W, strain paf1, hits give low values 0.999 | locus YCL011C, strain gbp2, hits give low values 1 | locus YCL016C, strain dcc1, hits give low values 1.03 | locus YCL029C, strain bik1, hits give low values 0.977 | locus YCL061C, strain MRC1, hits give low values 0.997 | locus YCL069W, strain vba3, hits give low values 0.986 | locus YCR088W, strain abp1, hits give low values 0.991 | locus YDL005C, strain med2, hits give low values 0.997 | locus YDL035C, strain GPR1, hits give low values 0.978 | locus YDL040C, strain nat1, hits give low values 0.992 | locus YDL074C, strain BRE1, hits give low values 0.969 | locus YDL101C, strain DUN1, hits give low values 0.987 | locus YDL185W, strain tfp1, hits give low values 0.956 | locus YDL192W, strain arf1, hits give low values 0.985 | locus YDR001C, strain nth1, hits give low values 0.992 | locus YDR069C, strain doa4, hits give low values 0.966 | locus YDR101C, strain arx1, hits give low values 0.97 | locus YDR137W, strain rgp1, hits give low values 0.976 | locus YDR159W, strain sac3, hits give low values 0.962 | locus YDR162C, strain NBP2, hits give low values 0.982 | locus YDR195W, strain ref2 0.976 | locus YDR297W, strain sur2, hits give low values 0.996 | locus YDR318W, strain mcm21, hits give low values 0.99 | locus YDR334W, strain swr1, hits give low values 0.966 | locus YDR335W, strain msn5, hits give low values 1 | locus YDR388W, hits give low values 0.977 | locus YDR392W, strain spt3, hits give low values 0.942 | locus YDR502C, strain sam2, hits give low values 0.979 | locus YEL003W, strain gim4, hits give low values 0.983 | locus YEL037C, strain rad23, hits give low values 0.989 | locus YEL061C, strain CIN8 (second series), hits give low values 0.982 | locus YEL061C, strain CIN8, hits give low values 0.995 | locus YER015W, strain faa2, hits give low values 0.996 | locus YER016W, strain bim1, hits give low values 0.989 | locus YER110C, hits give low values 0.981 | locus YER111C, strain swi4, hits give low values 0.972 | locus YER155C, strain BEM2 (second series), hits give low values 1.01 | locus YER155C, strain BEM2, hits give low values 0.995 | locus YER167W, strain BCK2, hits give low values 0.985 | locus YFR010W, strain ubp6, hits give low values 0.971 | locus YGL078C, strain dbp3, hits give low values 0.978 | locus YGL086W, strain mad1, hits give low values 1.01 | locus YGL167C, strain pmr1, hits give low values 0.989 | locus YGL173C, strain kem1, hits give low values 0.968 | locus YGL227W, strain vid30, hits give low values 0.999 | locus YGL240W, strain doc1, hits give low values 0.999 | locus YGL248W, strain PDE1, hits give low values 0.995 | locus YGR135W, strain pre9, hits give low values 1.02 | locus YGR229C, strain SMI1, hits give low values 0.998 | locus YGR252W, strain gcn5, hits give low values 0.984 | locus YHR013C, strain ard1, hits give low values 0.993 | locus YHR027C, strain rpn1, hits give low values 0.972 | locus YHR030C, strain SLT2, hits give low values 0.991 and 0.976 | locus YHR079C, strain IRE1 (second series), hits give low values 0.975 | locus YHR079C, strain IRE1, hits give low values 0.978 | locus YHR094C, strain hxt1, hits give low values 0.976 | locus YHR129C, strain ARP1, hits give low values 0.992 | locus YHR142W, strain chs7, hits give low values 1.02 | locus YHR200W, strain rpn10, hits give low values 0.968 | locus YIL066C, strain RNR3, hits give low values 0.974 | locus YIL073C, strain SPO22, hits give low values 0.994 | locus YIL125W, strain kgd1, hits give low values 0.978 | locus YIR030C, strain dcg1, hits give low values 0.977 | locus YJL092W, strain hpr5, hits give low values 0.973 | locus YJL095W, strain BCK1 (second series), hits give low values 0.979 | locus YJL095W, strain BCK1, hits give low values 1 and 0.987 | locus YJL115W, strain asf1, hits give low values 0.98 | locus YJL129C, strain trk1, hits give low values 0.961 | locus YJL134W, strain LCB3, hits give low values 0.983 | locus YJL154C, strain vps35, hits give low values 1.01 | locus YJL164C, strain tpk1, hits give low values 1.03 | locus YJL166W, strain qcr8, hits give low values 1 | locus YJL168C, strain set2, hits give low values 0.994 | locus YJL187C, strain SWE1 (second series), hits give low values 0.989 | locus YJR066W, strain TOR1, hits give low values 0.932 | locus YJR075W, strain HOC1, hits give low values 0.98 | locus YKL009W, strain mrt4, hits give low values 0.986 | locus YKL068W, hits give low values 0.989 | locus YKL085W, strain MDH1 (second series), hits give low values 1 | locus YKL085W, strain MDH1, hits give low values 1 | locus YKL160W, strain elf1, hits give low values 1.05 | locus YKR001C, strain vps1, hits give low values 0.992 | locus YKR026C, strain gcn3, hits give low values 0.981 | locus YKR091W, strain srl3, hits give low values 0.996 | locus YLL001W, strain dnm1, hits give low values 0.967 | locus YLL026W, hits give low values 0.984 | locus YLL041C, strain sdh2, hits give low values 0.975 | locus YLR027C, strain aat2, hits give low values 0.978 | locus YLR039C, strain RIC1, hits give low values 0.92 | locus YLR058C, strain SHM2, hits give low values 0.979 | locus YLR102C, strain apc9, hits give low values 0.983 | locus YLR113W, strain HOG1, hits give low values 0.991 | locus YLR221C, strain rsa3, hits give low values 0.978 | locus YLR258W, strain gsy2, hits give low values 1.02 | locus YLR262C, strain YPT6 (second series), hits give low values 0.983 | locus YLR262C, strain YPT6, hits give low values 0.933 | locus YLR268W, strain sec22, hits give low values 0.959 | locus YLR320W, strain mms22, hits give low values 1 | locus YLR342W, strain FKS1, hits give low values 0.993 | locus YLR357W, strain rsc2, hits give low values 0.978 | locus YLR370C, strain arc18, hits give low values 0.963 | locus YLR371W, strain rom2, hits give low values 0.972 | locus YLR384C, strain iki3, hits give low values 1 | locus YLR418C, strain cdc73, hits give low values 0.994 | locus YML016C, strain PPZ1, hits give low values 0.978 | locus YML032C, strain rad52, hits give low values 0.965 | locus YML120C, strain ndi1, hits give low values 1.02 | locus YML124C, strain tub3, hits give low values 0.988 | locus YMR058W, strain fet3, hits give low values 0.994 | locus YMR078C, strain ctf18, hits give low values 0.961 | locus YMR125W, strain sto1, hits give low values 0.992 | locus YMR129W, hits give low values 0.99 | locus YMR205C, strain PFK2, hits give low values 1 | locus YMR223W, strain ubp8, hits give low values 0.993 | locus YMR231W, strain pep5, hits give low values 0.973 | locus YMR263W, strain SAP30, hits give low values 0.972 | locus YMR307W, strain GAS1, hits give low values 1.16 | locus YNL067W, strain RPL9B, hits give low values 0.992 | locus YNL071W, strain lat1, hits give low values 0.999 | locus YNL153C, strain GIM3, hits give low values 0.982 | locus YNL183C, strain NPR1, hits give low values 0.968 | locus YNL209W, strain ssb2, hits give low values 1 | locus YNL233W, strain BNI4, hits give low values 1.02 | locus YNL248C, strain rpa49, hits give low values 0.938 | locus YNL250W, strain rad50, hits give low values 0.972 | locus YNL271C, strain bni1, hits give low values 0.976 | locus YNL298W, strain CLA4, hits give low values 0.976 | locus YNL307C, strain MCK1, hits give low values 0.982 | locus YNL322C, strain KRE1 (second series), hits give low values 0.992 | locus YNR049C, strain mso1, hits give low values 0.988 | locus YNR052C, strain pop2, hits give low values 0.984 | locus YOL012C, strain htz1 1.19 | locus YOL147C, strain pex11, hits give low values 0.979 | locus YOR001W, strain rrp6, hits give low values 0.936 | locus YOR061W, strain CKA2, hits give low values 0.956 | locus YOR069W, strain VPS5, hits give low values 0.994 | locus YOR070C, strain gyp1, hits give low values 0.993 | locus YOR080W, strain dia2, hits give low values 0.976 | locus YOR083W, strain WHI5, hits give low values 1.06 | locus YOR106W, strain vam3, hits give low values 1.06 | locus YOR136W, strain idh2, hits give low values 0.976 | locus YOR144C, strain elg1, hits give low values 0.98 | locus YOR184W, strain ser1, hits give low values 0.953 | locus YOR231W, strain MKK1, hits give low values 0.996 | locus YOR265W, strain rbl2, hits give low values 0.991 | locus YOR270C, strain vph1, hits give low values 0.87 | locus YOR290C, strain snf2, hits give low values 1.05 | locus YOR316C, strain cot1, hits give low values 0.981 | locus YPL051W, strain arl3, hits give low values 0.959 | locus YPL078C, strain atp4, hits give low values 1.05 | locus YPL106C, strain sse1, hits give low values 1.04 | locus YPL240C, strain hsp82, hits give low values 0.976 | locus YPL241C, strain CIN2, hits give low values 0.986 | locus YPL256C, strain CLN2, hits give low values 0.995 | locus YPR119W, strain clb2, hits give low values 0.98 | locus YPR141C, strain kar3, hits give low values 0.985 | locus YPR163C, strain tif3, hits give low values 0.983 | locus YPR167C, strain met16, hits give low values 0.983 | strain wtn01, hits give low values 0.956
active: locus YGL253W, strain hxk2, hits give low values 0.91
